Assays:
Settings in all cases: Compound Concentration (nM):1000
[1] = test system: BRSK2
[2] = test system: BTK
[3] = test system: BUB1
[4] = test system: T1, CAMK1B
T1 construct: gene PNCK

[5] = test system: CAMK1D
[6] = test system: CAMK1G
[7] = test system: CAMK1
[8] = test system: CAMK2A
[9] = test system: CAMK2B
[10] = test system: CAMK2D
[11] = test system: CAMK2G
[12] = test system: CAMK4
[13] = test system: CAMKK1
[14] = test system: CAMKK2
[15] = test system: CASK
[16] = test system: T2, CDC2L1
T2 construct: gene CDK11B

[17] = test system: CDC2L2
[18] = test system: T3, CDC2L5
T3 construct: gene CDK13

[19] = test system: T4, CDK11
T4 construct: gene CDK19

[20] = test system: CDK2
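Also: KINOMEscan scanMAX binding as percent activity remaining versus control; lower means stronger binding.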

Compound	Percent Control [1] [%]	Percent Control [2] [%]	Percent Control [3] [%]	Percent Control [4] [%]	Percent Control [5] [%]	Percent Control [6] [%]	Percent Control [7] [%]	Percent Control [8] [%]	Percent Control [9] [%]	Percent Control [10] [%]	Percent Control [11] [%]	Percent Control [12] [%]	Percent Control [13] [%]	Percent Control [14] [%]	Percent Control [15] [%]	Percent Control [16] [%]	Percent Control [17] [%]	Percent Control [18] [%]	Percent Control [19] [%]	Percent Control [20] [%]
CCS(=O)(=O)c1ccc(OC)c(Nc2ncc(-c3cccc(F)c3)o2)c1 [GW621970X]	89	71	100	100	100	100	100	85	100	100	100	100	100	100	90	100	99	100	100	100
NS(=O)(=O)c1ccc(N/N=C2\C(=O)Nc3ccc(Cl)cc32)cc1 [GW280670X]	86	100	100	100	100	100	100	100	100	100	100	100	100	100	100	100	100	100	100	83
CN(C)c1cc2c(Nc3ccc4c(cnn4Cc4ccccc4)c3)ncnc2cn1 [GW282974X]	88	64	63	98	96	91	95	74	62	72	82	100	77	73	100	100	100	67	99	79
Cl.O=S1CCN(Cc2ccc(-c3ccc4ncnc(Nc5ccc(OCc6ccccc6)c(F)c5)c4c3)o2)CC1 [GW576924A]	85	100	100	100	100	100	100	100	100	100	100	100	100	100	100	100	100	100	100	100
Cl.O=C(O[C@H]1CN[C@H](C#Cc2cc3ncnc(Nc4ccc5c(cnn5Cc5ccccc5)c4)c3s2)C1)N1CCOCC1 [GSK200398A]	100	77	45	69	100	100	100	94	84	95	96	100	87	86	100	87	100	97	92	97
CCS(=O)(=O)c1ccc(OC)c(Nc2ncc(-c3cccc(OC)c3)o2)c1 [GW580509X]	96	99	95	100	99	100	87	71	80	97	93	100	97	79	95	100	100	100	100	100
CC1=C(C(=O)Nc2ccc3[nH]ncc3c2)C(c2ccc(Cl)c(Cl)c2)CC(=O)N1 (stereo not shown) [GSK299115A]	98	26	73	81	90	100	87	80	88	96	95	100	95	85	96	100	96	77	91	100
COc1ccc2cc(-c3c(-c4ccncc4)nc(-c4ccc(S(C)(=O)=O)cc4C)n3C)ccc2c1 [SB-633825]	73	45	33	53	96	83	93	87	97	77	76	87	77	73	84	92	96	91	100	79
Cc1cc(O)cc(C)c1/C=C/c1cncc(C(N)=O)c1 [GW435821X]	50	100	100	100	100	100	91	100	100	100	100	100	100	100	77	100	97	100	100	100
NS(=O)(=O)c1ccc(N/N=C2\C(=O)Nc3ccc(C(=O)NCc4ccncc4)cc32)cc1 [GW300657X]	94	89	49	70	80	88	85	66	78	81	82	100	45	65	78	100	82	24	100	39
Nc1ncnc2occ(-c3ccc(NC(=O)Nc4cc(C(F)(F)F)ccc4F)cc3)c12 [GW770249X]	88	87	98	94	93	94	77	100	100	100	92	100	97	82	95	99	68	1.4	0	38
Cl.O=C(Nc1ccc(Oc2ccc3[nH]c(NC(=O)c4ccco4)nc3c2)cc1)Nc1cc(C(F)(F)F)ccc1F [GW683134A]	98	95	95	100	100	100	59	85	79	100	100	90	100	100	100	100	100	95	13	96
CCn1c(-c2nonc2N)nc2c(C#CC(C)(C)O)nc(OCCNC)cc21.Cl [GSK949675]	91	100	71	100	100	100	100	100	100	100	100	100	100	100	100	100	100	100	100	100
CC(C)COC(=O)c1ccc2c(c1)/C(=C/Nc1ccc(S(N)(=O)=O)cc1)C(=O)N2 [GW416981X]	88	100	9.8	92	100	100	100	29	71	72	100	100	97	100	95	100	100	65	100	15
COc1cc(C)c(N(C)C(=O)CN(C)C)cc1Nc1nc(Nc2cccc(F)c2C(N)=O)c2cc[nH]c2n1 [GSK2219385]	93	100	90	85	87	95	97	89	93	82	98	80	97	94	100	100	100	50	92	100
C/C(Nc1ccc(S(N)(=O)=O)cc1)=C1/C(=O)Nc2ccccc21 [GW335962X]	81	83	90	79	83	86	52	79	72	100	95	100	76	82	87	100	81	65	100	87
O=C1Nc2ccc(C(=O)c3ccco3)cc2C1=Cc1cc(Cl)c(O)c(Cl)c1 [GW406108X]	100	87	50	100	81	77	63	25	44	55	77	100	43	31	87	100	98	99	100	100
COc1cc2ncnc(Nc3ccc4c(cnn4Cc4ccccc4)c3)c2cc1OC.Cl [GW282449A]	100	40	100	100	100	100	100	100	100	100	100	100	100	100	93	100	100	100	100	100
COc1ccc(COc2ccc(Cc3cnc(N)nc3N)cc2OC)cc1 [GW632580X]	55	96	100	100	95	96	100	90	96	89	99	100	95	98	98	97	75	72	89	100
COc1cc(/C=N/Nc2ncnc3[nH]ncc23)ccc1O [GW578748X]	61	44	23	83	85	100	100	80	100	96	100	100	96	88	63	100	100	100	100	100

Source: PMC7826789 (International Journal of Molecular Sciences, 2021)
